A selection: hits, their analogues and other compounds. The true share with any hit is near 19%.
IL1B secr inh: blocks inflammasome-driven IL-1 beta release | 360,000 tested, 4.7% active | activity change, % at 57.5 µM | THP-1 LPS/ATP IL-1B secretion, AlphaLISA, 16 h; hits give low values; in the data active = activity change below about -50%; inconclusive = mostly about -30% to -49%
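Secreted IL-1B measured by AlphaLISA bead assay after 16 h compound exposure of THP-1 cells; compounds (final up to 57.5 uM) added 1 h before LPS (250 ng/mL) and ATP (1.25 mM) stimulation; lower signal means less secretion.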
TDP1 cell CPT: growth inhibition of DT40 Tdp1-/-;hTDP1 cells with camptothecin (screen for TDP1 inhibitors); Potency, µM (titrated, usually from 46.2 µM), for inactives: top-dose activity change, negative = growth inhibition, most hits filed as inhibitors; chicken DT40 Tdp1-/-;hTDP1 cells + 20 nM CPT, ATP luminescence, 48 h; 420,000 tested, 12% active; AID 686979; note: potency is the fitted concentration of half-maximal effect; nearly all actives have a fitted effect of over 55% in size
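Cell growth measured by CellTiter-Glo luminescence after a minimum 48 h, 37 C compound exposure with 20 nM CPT in Tdp1-knockout DT40 cells stably expressing hTDP1, seeded 400/well; qHTS titration format.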
HT1080 IDH1KD tx: HT-1080 IDH1 knockdown cell toxicity (counter line). HT-1080 IDH1 knockdown viability, ATP luminescence, 48 h. 360,000 tested, 2% active. Potency, µM (highest dose often 46.1 µM), inactives show at the top dose activity, negative = toxicity, hits mostly cytotoxic. AID 686971;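 note: potency is the fitted concentration of half-maximal effect; 0% = DMSO wells and -100% = cell-free medium wells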
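Cytotoxicity counter-line: IDH1KD HT-1080, 48 h, CellTiter-Glo. Curves classed by r2, magnitude and activity.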
ELG1 repair inh: blocks ELG1-dependent DNA repair in HEK293T cells; Potency, µM (top dose mostly 46.1 µM), for the others: top-dose activity change, negative = inhibition, actives largely listed as inhibitors; HEK293T ELG1-luciferase reporter, luminescence, 16 h; DNA damage induced by 5-fluorouridine; 330,000 tested, 2.3% active; note: potency is the fitted concentration of half-maximal effect; nearly all actives have a fitted effect of over 55% in size
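Reporter activity after DNA damage by 5-fluorouridine is monitored. Compound-treated cells incubate 16 hr at 37 °C, then ONE-Glo is added for 30 min before luminescence reading.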
DT40 TDP1 no CPT: qHTS for Inhibitors of human tyrosyl-DNA phosphodiesterase 1 (TDP1): qHTS in cells in absence of CPT | DT40 Tdp1-/- hTDP1 cells, no CPT, ATP luminescence, 48 h | Potency, µM (series often up to 46.2 µM), inactives show at the highest dose activity change, negative = growth inhibition, most hits filed as inhibitors | 420,000 tested, 15% active; note: potency is the fitted concentration of half-maximal effect; nearly all actives have a fitted effect of over 55% in size
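A cellular qHTS used chicken DT40 cells lacking endogenous Tdp1 but carrying stably transfected human TDP1. Compounds were applied without camptothecin, and cell growth kinetics were judged by ATP-dependent luminescence after ≥48 hr.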
HT1080NT lethal: kills 2HG-producing HT-1080-NT fibrosarcoma cells | Potency, µM (highest dose often 46.1 µM), without a hit: at the highest dose activity, negative = less viability, usual class: cytotoxic | 360,000 tested, 1.6% active | HT-1080-NT fibrosarcoma viability, CellTiter-Glo ATP luminescence, 48 h;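 note: NT is the 2HG producing partner of a matched IDH1 knockdown line; potency is the fitted concentration of half-maximal effect; 0% = DMSO-treated cells and -100% = media-only wells without cells; nearly all actives have a fitted effect of over 55% in size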
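HT-1080-NT fibrosarcoma cells (2HG-overproducing), 750 cells/well in RPMI with 5% FBS, dosed after 2 h and incubated 48 h at 37C. CellTiter-Glo luminescence normalized to DMSO and no-cell wells; concentration-response curves fitted and classed.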
* marks the source's active call; other numbers are inactive results; i = inactive; ? = inconclusive; . = no result given; [ ] = dose if it differs, or a comment. Unless noted, calls come from the whole dose curve; as a rule, active = well fitted curve in the direction sought with a large enough effect; inconclusive = small, poorly fitted or top-dose-only effect, or another doubt; inactive = no such curve, though single readings can be large; an effect the other way counts as inactive or inconclusive. Unless noted, % is set by controls: 0 for no effect and ±100 for the full control effect.

SMILES	IL1B secr inh	TDP1 cell CPT	HT1080 IDH1KD tx	ELG1 repair inh	DT40 TDP1 no CPT	HT1080NT lethal
O=C1C([N+](=O)[O-])=C(O)c2cccc3cccc1c23	.	.	.	-16%	.	.
COc1ccc(-c2cn3c(n2)sc2cc(C(=O)NCCCN4CCCCC4)ccc23)cc1	.	1µM*	.	.	0.73µM*	.
CCOc1ccc(CCNC(=O)c2sc3ncccc3c2-n2c(C)ccc2C)cc1	.	13µM*	.	.	15µM*	.
O=C(CN1C(=O)C2C3C=CC(C4CC34)C2C1=O)Nc1cccc2ncccc12 (stereo not given)	-1	21µM*	9%	14%	-27%	14%
Cn1nc(C(F)(F)F)c(/C=N/OC(=O)c2ccccc2)c1Cl	3	-12%	-1%	2%	-7%	2%
COCCCn1c(=NC(=O)c2ccccc2)c(C#N)cc2c(=O)n3cccc(C)c3nc21	49	-4%	5%	?	?	15%
CC12CCC(=O)N1C(C(=O)Nc1cccc(S(=O)(=O)N3CCCCCC3)c1)CS2 (stereo not given)	-14	-24%	-6%	-20%	?	-2%
CSc1ncccc1C(=O)Nc1ccccc1N1CCOCC1	26	-2%	-5%	0%	9%	6%
CN(C)c1ccc(-c2nccc(NCc3ccccc3)n2)cc1	.	?	.	.	16µM*	.
Cc1c2cnn(-c3ccccc3)c(=O)c2c(C)n1CC(=O)NCc1ccccc1	.	?	.	.	-29%	.
CN(C)c1ccc(N=Nc2ccccc2C(=O)OCC(=O)NC2CCCC2)cc1	?	26µM*	-6%	?	?	-15%
Cc1ccc(C)c(S(=O)(=O)NCc2ccc(C(=O)N3CC(C)OC(C)C3)cc2)c1 (stereo not given)	29	-11%	-1%	4%	-7%	-2%
COc1ccc(-c2nc3ccc(Cl)cn3c2Cc2ccccc2C(F)(F)F)cc1OC	?	18µM*	-28%	.	16µM*	?
O=C(O)c1ccc(C(=O)Nc2ccc(F)cc2)cc1	11	-1%	1%	?	1%	-4%
COc1ccc(CCNC(=O)Cn2nnc(C(=O)Nc3cccc(C)c3C)c2N)cc1OC	-19	-11%	-19%	-5%	1%	1%
O=S(=O)(c1ccc(NC(=S)NN=Cc2ccccc2O)cc1)N1CCCCC1	?	4.6µM*	?	.	5.8µM*	-11%
COc1ccc(B(O)O)cc1	.	-10%	.	.	-1%	.
CSc1ccccc1NC(=O)CN(C)C(=O)c1ccc(NC(=O)c2cccs2)cc1	-18	?	2%	21µM*	?	16%
CCCCCC(=O)NNC(=S)NC(=O)c1ccccc1[N+](=O)[O-]	174	?	?	-11%	?	-27%
CCOC1=C2[C@@H](CN(S(=O)(=O)c3ccc(C)cc3)[C@H]2c2cccc3ccccc23)[C@H]2C(=O)N(c3ccccc3)C(=O)[C@H]2C1	-18	1%	17%	.	-23%	?
Nc1ccc(-n2c(N)c(C(=O)NCc3ccc4c(c3)OCO4)c3nc4ccccc4nc32)cc1	-14	?	-14%	.	?	-16%
Cc1oc2ccc(O)c(CN3CCCC3)c2c1C(=O)Nc1ccc(C(C)C)cc1	.	23µM*	.	.	23µM*	.
O=c1[nH]c(CN2CCN(C/C=C/c3ccccc3)CC2)nc2cc(Cl)ccc12	-72*	?	-27%	?	21µM*	?
O=C(Nc1ccc2c(c1)C(=O)N(CC1CCCO1)C2=O)c1ccc(Cl)c(Cl)c1 (stereo not given)	28	-15%	3%	9.2µM*	-1%	6%
Cc1cccc(NC(=O)CN2CCN(C(=O)CN3C(=O)NC4(CC(C)CC(C)(C)C4)C3=O)CC2)c1C (stereo not given)	0	21µM*	-7%	.	4.1µM*	2%
SMILES	IL1B secr inh	TDP1 cell CPT	HT1080 IDH1KD tx	ELG1 repair inh	DT40 TDP1 no CPT	HT1080NT lethal
CC(C)(C)OC(=O)N1CCCC(C(=O)Nc2ccc(C(=O)NCCc3ccccc3)cc2)C1 (stereo not given)	27	?	2%	.	?	2%
CCCCNC(=O)C1(C)CCN1C(=O)c1cc(-c2cccs2)oc1C (stereo not given)	-104*	1.6µM*	23µM*	.	3.7µM*	?
CSCCC(NC(=O)c1ccccc1)C(=O)N1CCN(C(c2ccccc2)c2ccccc2)CC1 (stereo not given)	i	?	18%	?	?	1%
COC(=O)c1ccc2nc(-c3ccc(OC)c(OC)c3)c(Cc3ccc(OC)cc3C)n2c1	30	?	?	.	26µM*	-9%
S=C1SCN(Cc2ccccc2)CN1Cc1ccccc1	-22	8.4µM*	8%	0%	?	9%
CN(CC(=O)N1CCN(Cc2ccccc2)CC1)C(=O)Cc1cccc2ccccc12	0	13µM*	0%	3%	13µM*	7%
CN(Cc1ccccc1F)C(=O)c1ccc(Oc2ccccc2)cc1	-6	?	1%	9%	5%	1%
Cc1cc(C(=O)CSc2nnc(-c3ccc(F)cc3)o2)c(C)n1CC1COc2ccccc2O1 (stereo not given)	10	?	?	-16%	?	-20%
CC(=O)c1ccc(N(CC(=O)NC2CCCC2)C(=O)c2csnn2)cc1	-1	13%	8%	?	0%	10%
COc1ccc(S(=O)(=O)NC2CC(=O)N(c3ccc(C)c(C)c3)C2)cc1 (stereo not given)	-14	?	1%	18%	16µM*	2%
O=C(C1=NNCC1c1ccccc1)C1OC1c1ccccc1 (stereo not given)	-89*	-18%	-18%	21%	?	-2%
Cc1cc(Oc2cccc3c2S(=O)(=O)N(C2CCCC2)CC(COCc2ccccc2)O3)cc(C)c1C (stereo not given)	28	23µM*	-1%	.	16µM*	?
O=C(Nc1ccc(S(=O)(=O)N2CCOCC2)cc1)c1ccc(Cl)cc1	-6	21µM*	-1%	?	21µM*	-13%
Cc1ccc(S(=O)(=O)N(CC(=O)N/N=C/c2cccc(C)c2)c2cccc3cccnc23)cc1	-10	?	1%[9.24 µM]	.	21µM*	7%
C[C@H](O)[C@@H]1C(=O)N2CCc3c([nH]c4ccccc34)[C@@H]2C[C@@H]1N(C)Cc1ccc2c(c1)OCO2	-11	?	-12%	.	16µM*	-18%
CC(=O)Nc1cccc(-c2csc(Nc3ccc(Cl)cn3)n2)c1	-9	23µM*	0%	?	?	-12%
C/C(=N\NC(=O)Cn1c(C)nc2ccccc21)c1cccs1	-3	15µM*	-26%	-11%	21µM*	?
